An excerpt weighted towards active compounds, which were near 19% of everything screened.
Giardia kill = Giardia lamblia killing; Giardia lamblia trophozoite viability; AID 540267; hit rate 0.15% among 340,000; activity change, % at 7.66 µM, hits read low; in the data active = activity change below about -80%; inconclusive = between about -30% and that limit;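 also: parasites exposed to compound for two days anaerobically before the ATP read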
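Trophozoites 100 cells/well + cpd; 48 hrs, 37 deg C, anaerobic. ATPLite 1-Step added, 15-30 min RT, luminescence read (ATP-based viability).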
TDP1 cell CPT = growth inhibition of DT40 Tdp1-/-;hTDP1 cells with camptothecin (screen for TDP1 inhibitors); Potency, µM (series often up to 46.2 µM), without a hit: top-dose activity change, negative = growth inhibition, most hits filed as inhibitors; hit rate 12% among 420,000; AID 686979; chicken DT40 Tdp1-/-;hTDP1 cells + 20 nM CPT, ATP luminescence, 48 h; also: potency is read from the fitted curve at half-maximal effect; nearly all actives have a fitted effect of over 55% in size
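Chicken DT40 Tdp1-/- cells complemented with human TDP1, 400 cells/well, exposed to compounds plus 20 nM camptothecin for at least 48 h at 37 C; viability read as ATP content by CellTiter-Glo luminescence.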
ELG1 DNA repair = ELG1-dependent DNA repair inhibition; HEK293T ELG1-luciferase reporter, luminescence, 16 h; DNA damage induced by 5-fluorouridine; Potency, µM (top dose mostly 46.1 µM), for the others: at the highest dose activity change, negative = inhibition, usual class: inhibitors; hit rate 2.3% among 330,000; AID 504467; also: potency is read from the fitted curve at half-maximal effect; nearly all actives have a fitted effect of over 55% in size
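DMSO vehicle served as the neutral condition. Each well held 2,000 cells given 5-fluorouridine plus compound; after 16 hr at 37 °C/5% CO2, ONE-Glo was added and luciferase measured 30 min later.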
TDP1 inh = TDP1 (human) enzyme inhibition. hit rate 0.28% among 350,000. Potency, µM (top dose mostly 130 µM), inactives show at the top dose activity change, negative = inhibition, actives largely listed as inhibitors. Q9NUW8. AID 485290. recombinant TDP1, AlphaScreen DNA substrate cleavage; also: potency is read from the fitted curve at half-maximal effect; nearly all actives have a fitted effect of over 40% in size
Target sequence (Q9NUW8 whole entry, looked up): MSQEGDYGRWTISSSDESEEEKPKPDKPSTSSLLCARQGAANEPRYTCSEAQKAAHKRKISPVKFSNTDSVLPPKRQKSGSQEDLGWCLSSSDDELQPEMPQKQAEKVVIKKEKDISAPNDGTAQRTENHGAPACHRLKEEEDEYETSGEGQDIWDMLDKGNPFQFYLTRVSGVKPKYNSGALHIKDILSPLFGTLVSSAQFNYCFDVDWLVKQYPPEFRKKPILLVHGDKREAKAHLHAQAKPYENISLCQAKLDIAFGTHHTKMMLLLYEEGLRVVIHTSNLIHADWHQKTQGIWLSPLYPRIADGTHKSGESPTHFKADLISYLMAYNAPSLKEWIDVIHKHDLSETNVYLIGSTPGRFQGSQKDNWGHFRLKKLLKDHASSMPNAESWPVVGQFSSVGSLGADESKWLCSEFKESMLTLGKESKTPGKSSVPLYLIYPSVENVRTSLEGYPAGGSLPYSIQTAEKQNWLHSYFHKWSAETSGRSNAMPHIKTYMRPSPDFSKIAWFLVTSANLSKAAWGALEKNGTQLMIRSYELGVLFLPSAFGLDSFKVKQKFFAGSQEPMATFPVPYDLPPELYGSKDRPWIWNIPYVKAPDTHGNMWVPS
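Signal: AlphaScreen proximity between streptavidin donor and anti-FITC acceptor beads on intact substrate. Reaction: Tdp1 1 nM, substrate 15 nM final, 5 min RT after 15 min compound preincubation.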
IL-1B inflam inh = inhibitors of inflammasome signaling (IL-1 beta secretion). THP-1 LPS/ATP IL-1B secretion, AlphaLISA, 16 h; hits give low values. activity change, % at 57.5 µM. hit rate 4.7% among 360,000; in the data active = activity change below about -50%; inconclusive = mostly about -30% to -49%
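THP-1 cells pretreated 1 hr with compounds (up to 57.5 uM final), then stimulated with LPS (250 ng/mL final) plus ATP (1.25 mM final); secreted IL-1B measured by AlphaLISA after 16 hr, decreased signal indicating inhibition.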
DT40 TDP1 no CPT = qHTS for Inhibitors of human tyrosyl-DNA phosphodiesterase 1 (TDP1): qHTS in cells in absence of CPT; DT40 Tdp1-/- hTDP1 cells, no CPT, ATP luminescence, 48 h; Potency, µM (series often up to 46.2 µM), without a hit: top-dose activity change, negative = growth inhibition, actives largely listed as inhibitors; hit rate 15% among 420,000; also: potency is read from the fitted curve at half-maximal effect; nearly all actives have a fitted effect of over 55% in size
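Compound effects on proliferation are scored in DT40 Tdp1-/-;hTDP1 cells in the absence of CPT. ATP levels (CellTiter-Glo luminescence) are recorded after a ≥48 hr, 37 °C incubation.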
The depositor's hits bear a star; ? = inconclusive; nt = no result shown. Unless noted, calls follow the shape of the dose curve; as a rule, active = well fitted curve in the direction sought with a large enough effect; inconclusive = small, poorly fitted or top-dose-only effect, or another doubt; inactive = no such curve, though single readings can be large; an effect the other way counts as inactive or inconclusive. % is scaled to controls: 0 for no effect and ±100 for the full control effect.

SMILES	Giardia kill	TDP1 cell CPT	ELG1 DNA repair	TDP1 inh	IL-1B inflam inh	DT40 TDP1 no CPT
COc1cc2c(cc1NC(=O)c1cc(-c3ccncc3)nc3ccc(C)cc13)oc1ccccc12	-2	23µM*	-4%	0%	4	?
CCOC(=O)c1ccc(NC(=O)Nc2ccon2)cc1	-19	0.0073µM*	?	1%	82	0.018µM*
O=C1CC(=C2c3ccccc3-c3ccccc32)C(=O)N1CCCCN1CCN(c2ccccc2)CC1	-6	18µM*	-11%	9%	-26	16µM*
CC1(C)N=C(N)N=C(N)N1c1cccc(C#N)c1	5	?	nt	nt	26	1µM*
COc1ccc(OC)c(S(=O)(=O)N(C)CC(=O)N2CCN(c3cccc(Cl)c3)CC2)c1	9	?	?	0%	2	18µM*
O=C(Cn1ncc(Cl)c(Cl)c1=O)N1CCc2ccccc21	3	4.6µM*	?	6%	-109*	6.5µM*
Brc1ccc(C2C3=C(Nc4ncnn42)c2ccccc2OC3c2ccncc2)cc1 (stereo unspecified)	5	?	-18%	6%	?	?
CCc1cccc(NC(=O)CSc2ncccc2C(=O)Oc2ccccc2Cl)c1	-2	-11%	nt	-3%	nt	-19%
COc1ccccc1N1CCN(C(=O)c2cnn(C(C)(C)C)c2C2CCN(C(=O)OC(C)(C)C)CC2)CC1	nt	16µM*	nt	3%	nt	-85%
CC1(C(=O)NS(=O)(=O)C2CC2)CCN(C(=O)c2cc3ccccc3s2)C1 (stereo unspecified)	nt	-3%	nt	nt	-7	23%
C=CC[C@H](CC(=O)OC(C)(C)C)C(=O)OC[C@H]1CCCN1C(=O)[C@H](CC=C)CC(=O)NCCO	-1	-2%	7%	1%	-1	-15%
COc1cc(C(=O)OCC(=O)NC(=O)NCc2ccccc2)ccc1OC(F)F	-5	3%	7%	1%	1	-13%
CCOc1ccc(S(=O)(=O)NCCc2sc(-c3ccc(C)cc3)nc2C)cc1	nt	?	nt	10%	nt	16µM*
O=C(CCCSc1nc(-c2ccco2)cc(C(F)(F)F)n1)Nc1ccc2c(c1)OCO2	7	?	nt	-4%	?	23µM*
CCOC(=O)C1=NNC(C(=O)c2ccccc2)C1c1ccc(Cl)cc1 (stereo unspecified)	1	-12%	-4%	nt	-9	-3%
Cc1cc(C(=O)NC2CC(C)(C)Cc3c2cnn3-c2ccccc2)n(C)n1 (stereo unspecified)	4	?	5%	3%	17	?
CC(=O)NCCNc1nc(-c2cccnc2)nc2ccccc12	nt	-1%	nt	nt	nt	-7%
COc1cccc(NC(=O)CN(C)C(=O)/C=C/c2ccc(S(=O)(=O)N3CCCCCC3)cc2)c1	nt	?	nt	nt	-3	18µM*
NCCC[C@@H](CC(=O)N[C@@H]1CCNC[C@H]1C(=O)N[C@H](CC(=O)N[C@@H](CCC(=O)O)CC(=O)O)Cc1c[nH]c2ccccc12)NC(=O)C[C@H](Cc1c[nH]c2ccccc12)NC(=O)[C@@H]1CNCC[C@H]1N	nt	nt	nt	3%	nt	nt
O=C(NC1CC2CCCC(C1)N2C(=S)NCCc1ccccc1)C1CC1 (stereo unspecified)	-5	-85%	5%	-3%	-14	?
Cc1nc2nc(SCC(=O)NCCc3ccc(Cl)cc3)nn2c(C)c1Cc1ccccc1Cl	nt	?	nt	5%	nt	?
CCOc1ccc(CCNC(=O)Cn2c(-c3nonc3N)nc3ccccc32)cc1OCC	2	10µM*	?	7%	-3	13µM*
O=C(Nc1cccc(Cl)c1)C1CCCN(c2ncnc3c2nc2n3CCCCC2)C1 (stereo unspecified)	nt	5.2µM*	nt	0%	nt	?
O=C(NCc1ccccc1)c1ccc(N2CCC3(CC2)CC(c2ccc(Cl)cc2)=NO3)c([N+](=O)[O-])c1	45	6.5µM*	?	nt	?	?
c1ccc(C2[C@H]3CN(CC4CCCCC4)[C@H](c4ccccc4)C34CC2(c2cccnc2)C4)cc1 (stereo partly specified)	10	23µM*	-4%	9%	-1	18µM*
SMILES	Giardia kill	TDP1 cell CPT	ELG1 DNA repair	TDP1 inh	IL-1B inflam inh	DT40 TDP1 no CPT
CCc1ccc(OCC(=O)Nc2c(C(=O)c3ccc(Br)cc3)oc3ccccc23)cc1	nt	-3%	nt	1%	nt	6%
CC1=NN(C2=NS(=O)(=O)c3ccccc32)C(C)(O)C1 (stereo unspecified)	-24	0.41µM*	27%	nt	21	0.37µM*
COc1ccc(CC(=O)N2CCN(C(=O)Cc3ccc(OC)c(OC)c3)CC2)cc1OC	nt	1%	nt	nt	13	-13%
COc1cccc(CN2CCC3(CC2)c2ccccc2[C@@H](NC(=O)c2ccccc2)[C@@H]3O)c1O	nt	?	nt	nt	nt	-30%
Cc1ccc(Sc2cc(NCCCO)c([N+](=O)[O-])c3nonc23)cc1	4	2.3µM*	-5%	2%	-17	2.9µM*
CCN(CC(=O)NCc1ccc(F)cc1)S(=O)(=O)c1ccc(C)cc1	5	-21%	-2%	nt	9	-2%
CCN(CC(=O)Nc1c(F)cccc1F)C(=O)c1cc(-c2cccs2)nn1-c1ccccc1	6	?	?	0%	-13	18µM*
COC(=O)c1cccc(Nc2nc3ccccc3nc2C)c1	0	18µM*	?	1%	13	?
CCN(CC)C(=O)CSc1nc2c(sc(=S)n2-c2ccccc2)c(=O)n1-c1ccc(OC)cc1OC	13	?	-2%	nt	-17	?
COc1ccc(C2CC(=O)C3=C(C2)NC(C)=C(C#N)C3c2ccc(N(C)C)cc2)cc1 (stereo unspecified)	-16	8%	0%	-4%	-66*	-22%
O=C(O)c1ccc(NC(=O)C2CC=CCC2C(=O)O)cc1 (stereo unspecified)	7	4%	-1%	nt	15	4%
CCc1ccc(S(=O)(=O)Nc2cc(-c3cn4ccccc4n3)ccc2C)cc1	nt	?	nt	0%	nt	?
CC(C)C1C(=O)Nc2ccc(S(=O)(=O)NCc3ccc(Cl)cc3)cc21 (stereo unspecified)	nt	23µM*	nt	6%	nt	16µM*
CCCc1cc(=O)n2nc(N3CCC(C(=O)Nc4cccc(C(C)=O)c4)CC3)sc2n1	-10	2%	8%	0%	16	15%
Cc1cc(C([O-])=C(C(=S)Nc2ccc(F)cc2)[n+]2ccccc2)c(C)n1-c1ccc(F)cc1	-13	26µM*	nt	nt	-19	21µM*
COc1ccc(/C=N/NC(=O)c2cc3c(ccc4ccccc43)o2)cc1OC	-5	?	?	1%	-7	?
CNC(=S)N(CCc1c(C)[nH]c2ccccc12)Cc1cc(OC)c(OC)c(OC)c1	-10	?	?	7%	-13	21µM*
Cc1c(C(=O)c2ccc(F)cc2)c2ccccn2c1CCc1ccccn1	11	?	-6%	0%	-86*	?
COc1cc(CC(=O)OCC(=O)Nc2sccc2C(N)=O)cc(OC)c1OC	-20	29µM*	7.3µM*	5%	30	16µM*

Compound activity from PubChem BioAssay.
